PubChem BioAssay AID1159580 (chemical genetic matrix, 2015)
Screen size: about 5,500 compounds; about 2,000 (36%) were called active. Inconclusive results (about 18%) are left out. No stated cut-off is given here; in the data, active means normalized growth mostly below about 0.91 (no sharp cut-off); inconclusive means no clear call, values can overlap the other calls; inactive means mostly above about 0.92. Some of the results follow.

Assay: chemical genetic growth profiling, strain panel (AID 1159580);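 further: tested at 20 µM; growth read once vehicle control cultures reached saturation at 30 °C; 1 = growth at the plate median or of vehicle wells; lower values mean less growth of the strain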
Details: growth OD

Measured: normalized growth

C=C/C(C)=C\CC1C(C)(O)CCC2C(C)(C)CCCC21C (stereo unspecified)
active: S. cerevisiae deletion strains, locus YAL013W, strain DEP1, hits give low values 0.143 | S. cerevisiae deletion strains, locus YBR021W, strain FUR4, hits give low values 0.64 | S. cerevisiae deletion strains, locus YBR229C, strain ROT2, hits give low values 0.316 | S. cerevisiae deletion strains, locus YCL029C, strain bik1, hits give low values 0.612 | S. cerevisiae deletion strains, locus YDL035C, strain GPR1, hits give low values 0.139 | S. cerevisiae deletion strains, locus YDL074C, strain BRE1, hits give low values 0.172 | S. cerevisiae deletion strains, locus YDL101C, strain DUN1, hits give low values 0.0723 | S. cerevisiae deletion strains, locus YDL134C, strain PPH21, hits give low values 0.0532 | S. cerevisiae deletion strains, locus YDL185W, strain tfp1, hits give low values 0.842 | S. cerevisiae deletion strains, locus YDL192W, strain arf1, hits give low values 0.0743 | S. cerevisiae deletion strains, locus YDR101C, strain arx1, hits give low values 0.429 | S. cerevisiae deletion strains, locus YDR150W, strain NUM1, hits give low values 0.289 | S. cerevisiae deletion strains, locus YDR162C, strain NBP2, hits give low values 0.0609 | S. cerevisiae deletion strains, locus YDR318W, strain mcm21, hits give low values 0.074 | S. cerevisiae deletion strains, locus YDR388W, hits give low values 0.121 | S. cerevisiae deletion strains, locus YDR502C, strain sam2, hits give low values 0.155 | S. cerevisiae deletion strains, locus YEL061C, strain CIN8, hits give low values 0.154 | S. cerevisiae deletion strains, locus YER110C, hits give low values 0.118 | S. cerevisiae deletion strains, locus YER155C, strain BEM2, hits give low values 0.237 | S. cerevisiae deletion strains, locus YER167W, strain BCK2, hits give low values 0.0638 | S. cerevisiae deletion strains, locus YGL078C, strain dbp3, hits give low values 0.626 | S. cerevisiae deletion strains, locus YGL086W, strain mad1, hits give low values 0.105 | S. cerevisiae deletion strains, locus YGL248W, strain PDE1, hits give low values 0.0559 | S. cerevisiae deletion strains, locus YGR078C, strain PAC10, hits give low values 0.0661 | S. cerevisiae deletion strains, locus YGR135W, strain pre9, hits give low values 0.115 | S. cerevisiae deletion strains, locus YGR229C, strain SMI1, hits give low values 0.0733 | S. cerevisiae deletion strains, locus YGR252W, strain gcn5, hits give low values 0.255 | S. cerevisiae deletion strains, locus YHR030C, strain SLT2, hits give low values 0.056 | S. cerevisiae deletion strains, locus YHR079C, strain IRE1 (second series), hits give low values 0.504 | S. cerevisiae deletion strains, locus YHR094C, strain hxt1, hits give low values 0.099 | S. cerevisiae deletion strains, locus YHR129C, strain ARP1, hits give low values 0.159 | S. cerevisiae deletion strains, locus YHR200W, strain rpn10, hits give low values 0.247 | S. cerevisiae deletion strains, locus YIL066C, strain RNR3, hits give low values 0.0635 | S. cerevisiae deletion strains, locus YIL073C, strain SPO22, hits give low values 0.12 | S. cerevisiae deletion strains, locus YIL125W, strain kgd1, hits give low values 0.128 | S. cerevisiae deletion strains, locus YIR030C, strain dcg1, hits give low values 0.136 | S. cerevisiae deletion strains, locus YJL095W, strain BCK1, hits give low values 0.0688 | S. cerevisiae deletion strains, locus YJL134W, strain LCB3, hits give low values 0.057 | S. cerevisiae deletion strains, locus YJL168C, strain set2, hits give low values 0.203 | S. cerevisiae deletion strains, locus YJL187C, strain SWE1 (second series), hits give low values 0.39 | S. cerevisiae deletion strains, locus YJR043C, strain POL32, hits give low values 0.258 | S. cerevisiae deletion strains, locus YJR075W, strain HOC1, hits give low values 0.1 | S. cerevisiae deletion strains, locus YKL009W, strain mrt4, hits give low values 0.833 | S. cerevisiae deletion strains, locus YKL085W, strain MDH1 (second series), hits give low values 0.0898 | S. cerevisiae deletion strains, locus YKL085W, strain MDH1, hits give low values 0.0898 | S. cerevisiae deletion strains, locus YKL190W, strain CNB1, hits give low values 0.0889 | S. cerevisiae deletion strains, locus YKR001C, strain vps1, hits give low values 0.0677 | S. cerevisiae deletion strains, locus YLR039C, strain RIC1, hits give low values 0.111 | S. cerevisiae deletion strains, locus YLR058C, strain SHM2, hits give low values 0.0878 | S. cerevisiae deletion strains, locus YLR102C, strain apc9, hits give low values 0.186 | S. cerevisiae deletion strains, locus YLR262C, strain YPT6, hits give low values 0.121 | S. cerevisiae deletion strains, locus YLR268W, strain sec22, hits give low values 0.0849 | S. cerevisiae deletion strains, locus YLR330W, strain CHS5, hits give low values 0.057 | S. cerevisiae deletion strains, locus YLR342W, strain FKS1 (second series), hits give low values 0.0927 | S. cerevisiae deletion strains, locus YLR371W, strain rom2, hits give low values 0.0695 | S. cerevisiae deletion strains, locus YLR418C, strain cdc73, hits give low values 0.107 | S. cerevisiae deletion strains, locus YML016C, strain PPZ1, hits give low values 0.0581 | S. cerevisiae deletion strains, locus YML032C, strain rad52, hits give low values 0.621 | S. cerevisiae deletion strains, locus YML124C, strain tub3, hits give low values 0.184 | S. cerevisiae deletion strains, locus YMR078C, strain ctf18, hits give low values 0.0993 | S. cerevisiae deletion strains, locus YMR223W, strain ubp8, hits give low values 0.0709 | S. cerevisiae deletion strains, locus YMR263W, strain SAP30, hits give low values 0.153 | S. cerevisiae deletion strains, locus YMR307W, strain GAS1, hits give low values 0.127 | S. cerevisiae deletion strains, locus YNL067W, strain RPL9B, hits give low values 0.421 | S. cerevisiae deletion strains, locus YNL128W, strain TEP1, hits give low values 0.0735 | S. cerevisiae deletion strains, locus YNL153C, strain GIM3, hits give low values 0.215 | S. cerevisiae deletion strains, locus YNL233W, strain BNI4, hits give low values 0.0602 | S. cerevisiae deletion strains, locus YNL250W, strain rad50, hits give low values 0.894 | S. cerevisiae deletion strains, locus YNL271C, strain bni1, hits give low values 0.336 | S. cerevisiae deletion strains, locus YNL298W, strain CLA4, hits give low values 0.611 | S. cerevisiae deletion strains, locus YNL307C, strain MCK1, hits give low values 0.072 | S. cerevisiae deletion strains, locus YNL322C, strain KRE1, hits give low values 0.169 | S. cerevisiae deletion strains, locus YNR052C, strain pop2, hits give low values 0.527 | S. cerevisiae deletion strains, locus YOL006C, strain TOP1, hits give low values 0.128 | S. cerevisiae deletion strains, locus YOL147C, strain pex11, hits give low values 0.152 | S. cerevisiae deletion strains, locus YOR061W, strain CKA2, hits give low values 0.05 | S. cerevisiae deletion strains, locus YOR069W, strain VPS5, hits give low values 0.078 | S. cerevisiae deletion strains, locus YOR136W, strain idh2, hits give low values 0.101 | S. cerevisiae deletion strains, locus YOR144C, strain elg1, hits give low values 0.423 | S. cerevisiae deletion strains, locus YOR184W, strain ser1, hits give low values 0.0788 | S. cerevisiae deletion strains, locus YOR316C, strain cot1, hits give low values 0.113 | S. cerevisiae deletion strains, locus YPL055C, strain LGE1, hits give low values 0.201 | S. cerevisiae deletion strains, locus YPL241C, strain CIN2, hits give low values 0.358 | S. cerevisiae deletion strains, locus YPR119W, strain clb2, hits give low values 0.079 | S. cerevisiae deletion strains, locus YPR163C, strain tif3, hits give low values 0.0854 | S. cerevisiae deletion strains, locus YPR167C, strain met16, hits give low values 0.067 | S. cerevisiae deletion strains, strain wtn01, hits give low values 0.0803 | S. cerevisiae strains, strain wild type, hits give low values 0.125
inactive: S. cerevisiae deletion strains, locus YKL068W, hits give low values 0.963 | S. cerevisiae deletion strains, locus YOL012C, strain htz1 0.258 | S. cerevisiae deletion strains, locus YPR141C, strain kar3, hits give low values 0.958
